Measured values taken from PubChem BioAssay AID1490 (National Center for Advancing Translational Sciences (NCATS), 2009).
Out of some 310,000 compounds screened, about 11,000 (3.5%) were called active. Inconclusive results (about 4%) are left out. Calls follow the shape of the dose curve; as a rule, active = well fitted inhibition curve with a large enough effect; inconclusive = small, poorly fitted or top-dose-only effect, or another doubt; inactive = no such curve, though single readings can be large or run the other way. The sample as a whole holds a higher share of actives than the screen did.

These compounds were tested against 4'-phosphopantetheinyl transferase ffp (Bacillus subtilis) (UniProt Q9F4F7) (assay: qHTS Assay for Inhibitors of Bacillus subtilis Sfp phosphopantetheinyl transferase (PPTase)). Settings: Biochemical Sfp PPTase activity.
Outline: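 Fluorescence-quenching assay with 15 nM Sfp, 5 uM rhodamine-CoA and 12.5 uM BHQ-2-labelled ybbR peptide in pH 7.6 Hepes/MgCl2 buffer. Enzyme was pre-incubated with compound for 15 min at room temperature. Rate was taken from the 30-min fluorescence change (525/598 nm).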
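Also: the enzyme is Sfp with the accession as filed and its product quenches rhodamine fluorescence.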
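For largest response in the series, negative = inhibition in this document: 0% = enzyme reaction without inhibitor and -100% = no enzyme wells.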
Potency is read from the fitted curve at half-maximal effect.

Row | Compound | largest response in the series, negative = inhibition | Potency
1 | CC(=O)c1c(C)[nH]c(C(=O)Nc2cc(S(=O)(=O)N(C)C)ccc2C)c1C |  | 79.4 µM (active)
2 | CCCn1c2ccccc2c2cnn(CC(=O)NCCCN3CCCCC3CC)c(=O)c21 (configuration not stated) | 4.88% (inactive) | 
3 | O=C(Nc1ccccc1Cl)Nc1cccc2cccnc12 | 2.31% (inactive) | 
4 | COCCNC(=O)C1CCN(C(=O)C2CC(=O)N(c3ccc(C)cc3)C2)CC1 (configuration not stated) | 10.9% (inactive) | 
5 | O=[N+]([O-])c1ccc(N2CCSCC2)cc1O | 17.8% (inactive) | 
6 | COc1cc(C2C3=C(CCCC3=O)OC3=C2C(=O)CCC3)ccc1OCC(=O)Nc1ccccc1 | -3.15% (inactive) | 
7 | COc1ccc(N2CCN(C(=O)CSc3nc4cc(OC)c(OC)cc4cc3C#N)CC2)cc1 |  | 63.1 µM (active)
8 | CCOC(=O)C1=C(CN2CCc3ccccc32)NC(=O)NC1c1cccc([N+](=O)[O-])c1 (configuration not stated) | 3.8% (inactive) | 
9 | COc1ccccc1-c1nnc(NC(=O)c2ccc3ncsc3c2)o1 |  | 79.4 µM (active)
10 | COC(=O)[C@]1(S(=O)(=O)c2ccccc2)C[C@@H]2ON=C(c3ccc(OC)cc3)[C@@H]2C1 | -3.07% (inactive) | 
11 | O=C(NCc1ccccc1Cl)c1ccc2c(=O)n(CC3CCCO3)c(=S)[nH]c2c1 (configuration not stated) | 12.5% (inactive) | 
12 | COc1cc(Cl)c(C)cc1NC(=O)CSc1nnc(-c2ccco2)n1CC(C)C |  | 44.7 µM (active)
13 | COc1ccccc1Oc1ccc(N2CC(C(=O)OCC(=O)c3ccc(F)cc3)CC2=O)cc1 (configuration not stated) | -1.84% (inactive) | 
14 | CCCCOP(=O)(c1ccc(N(C)C)cc1)C(O)c1cc(OC)ccc1OC (configuration not stated) | 4.86% (inactive) | 
15 | C/C(=C\c1ccccc1)C1NC(=O)c2c(sc3c2CCCC3)N1 (configuration not stated) | -9.45% (inactive) | 
16 | O=C(Cc1ccc(Cl)cc1)NC(=S)Nc1ccccc1O | 12.4% (inactive) | 
17 | COc1ccc(Cc2nc(-c3ccccn3)no2)cc1OC |  | 79.4 µM (active)
18 | COc1ccc(N2C(=O)C(Cc3ccccc3)NC2=S)cc1 (configuration not stated) | 6.01% (inactive) | 
19 | CSc1nsc(SC)c1NC(=O)OC1CCCCC1 |  | 56.2 µM (active)
20 | O=C(O)c1n[nH]nc1-c1ccccc1 |  | 70.8 µM (active)
21 | CCC(C)(C)NC(=O)C(c1ccc(OC)cc1)N(C(=O)CCC(=O)Nc1cc(C)on1)c1ccc(OC)cc1OC (configuration not stated) | 11.3% (inactive) | 

Row | Compound | largest response in the series, negative = inhibition | Potency
22 | COc1ccc(N2C(=O)CC(SC(C)C)C2=O)cc1 (configuration not stated) | 7.97% (inactive) | 
23 | COC(=O)c1sc(=S)n(-c2ccc(Cl)cc2)c1C | -2.12% (inactive) | 
24 | CSc1nc(C)cc(SC(C(C)=O)C(=O)Nc2ccccc2)n1 (configuration not stated) |  | 50.1 µM (active)
25 | COc1ccc(NS(=O)(=O)c2ccc(N3CCN(CCO)CC3)c([N+](=O)[O-])c2)cc1 | -0.783% (inactive) | 
26 | CCOc1ccc2[nH]c(=O)c(C(c3nnnn3CCOC)N3CCOCC3)cc2c1 (configuration not stated) | 17.1% (inactive) | 
27 | CC/C=C\C/C=C\C/C=C\C/C=C\C/C=C\C/C=C\CCC(=O)NC(C)C(=O)O (configuration not stated) | -29.1% (inactive) | 
28 | O=C(N/N=C/c1cccc(OC(=O)c2ccc([N+](=O)[O-])cc2)c1)c1cccnc1 | 10% (inactive) | 
29 | Cc1ccccc1Nc1nc(-c2cccnc2)cs1 | -24.9% (inactive) | 
30 | COc1ccccc1NC(=O)CSc1nnc(-c2ccoc2C)n1CCc1ccccc1 | -0.913% (inactive) | 
31 | CSc1cccc(NC(=O)CN2C(=O)COc3ccc(S(=O)(=O)N4CCOCC4)cc32)c1 | 10.2% (inactive) | 
32 | Cn1cc[n+](C)c1COc1ccc(C=O)cc1 | 12% (inactive) | 
33 | Cn1c(CC2Sc3ccccc3NC2=O)nnc1SCC(=O)c1ccc(Cl)cc1 (configuration not stated) |  | 44.7 µM (active)
34 | COc1ccc(CNc2nc3c(c(=O)[nH]c(=O)n3C)n2Cc2ccccc2)cc1 | 11.4% (inactive) | 
35 | CC(C)[C@H](NC(=O)N1CCn2c1nc1ccccc12)C(=O)NCc1ccc2c(c1)OCO2 | 20.1% (inactive) | 
36 | COc1ccc(CN2CCC(=O)c3ccccc3S2(=O)=O)cc1 | -5.49% (inactive) | 
37 | Cc1ccc(Cn2cc(C(=O)NN)c(=O)c3ccc(F)cc32)cc1 | 10.7% (inactive) | 
38 | COC(=O)C1=C(C(=O)OC)[C@@H]2N(C)c3ccccc3[C@@]23C[C@@H](C(=O)OC)N(S(=O)(=O)c2ccc(Br)cc2)C3=N1 | 14% (inactive) | 
39 | Cc1noc(NS(=O)(=O)c2ccc(NC(=O)c3oc4ccc(F)cc4c3C)cc2)c1C | 14.6% (inactive) | 
40 | COc1ccc(OCC(=O)NNC(=O)c2ccc(-c3ccccc3)cc2)cc1 | -6.16% (inactive) | 
41 | CCn1c2ccc(F)cc2c2nnc(SCCN3CCOCC3)nc21 | -2.54% (inactive) | 
42 | COC(=O)CNC(c1ccccc1Cl)c1cc(Br)ccc1NC(=O)CCN1CCOCC1 (configuration not stated) |  | 56.2 µM (active)

Row | Compound | largest response in the series, negative = inhibition | Potency
43 | COc1ccccc1CN1CCN(C(c2ccccc2)c2ccccc2)CC1 | -9.22% (inactive) | 
44 | Cc1cc(C)c([N+](=O)[O-])cc1-c1ccc(/C=N/NC(=O)c2nonc2N)o1 | -8.88% (inactive) | 
45 | Cn1c(Cc2cccs2)nnc1SCC(=O)Nc1ccccc1 | 11.4% (inactive) | 
46 | COc1cccc(OCC(=O)NNC(=O)c2cnccn2)c1 | -17.6% (inactive) | 
47 | CCOC(=O)c1[nH]c2c(c1-c1ccccc1)C(=O)CC(c1ccc(Cl)cc1)C2 (configuration not stated) | 5.24% (inactive) | 
48 | O=C(CCCN1C(=O)/C(=C\c2ccco2)SC1=S)Nc1cccc2ccccc12 |  | 56.2 µM (active)
49 | O=C(N/N=C/c1ccco1)c1ccc(C(=O)N/N=C/c2ccco2)o1 | 22% (inactive) | 
50 | Fc1cccc(Cl)c1CSc1ccc(-c2ccco2)nn1 |  | 39.8 µM (active)
51 | Nc1c(Cl)cc(-c2csc(N3CCCC3c3nc4cc(Cl)c(Cl)cc4n3CCOCCO)n2)cc1Cl (configuration not stated) | -23.5% (inactive) | 
52 | CCOC(=O)C1=C(C(=O)OCC)C(C(=O)OCC)N(S(=O)(=O)C(F)(F)F)c2ccccc21 (configuration not stated) | 6.6% (inactive) | 
53 | C=CC1=C2C=C(C3CC3)N(CC(C)C)C=C2C(=O)C(C)(OC(=O)c2ccco2)C1=O (configuration not stated) | 5.15% (inactive) | 
54 | COc1cccc(NC(=O)c2nn(C34CC5CC(CC(C5)C3)C4)cc2[N+](=O)[O-])c1 | 11.6% (inactive) | 
55 | NC(N)=N/N=C/c1ccc(Cl)c([N+](=O)[O-])c1 | 6.82% (inactive) | 
56 | O=C(CN1C(=O)/C(=C\c2ccccc2F)SC1=S)Nc1nc2ccccc2s1 | 5.28% (inactive) | 
57 | Oc1cc(O)c2c(c1)OC(c1ccc(O)c(O)c1)C(O)C2 (configuration not stated) |  | 44.7 µM (active)
58 | COc1ccc(N2CCN(C(=S)Nc3ccc(S(N)(=O)=O)cc3)CC2)cc1 |  | 11.2 µM (active)
59 | COC(=O)c1cccc(N(CC(=O)NCC2CCCO2)C(=O)CCC(=O)Nc2cc(C)on2)c1 (configuration not stated) | -5.12% (inactive) | 
60 | COC1=C(N2CCOCC2)C(=O)c2ccccc2C1=O | -22.9% (inactive) | 
61 | O=C(N/N=C/c1ccc2c(c1)OCO2)C(=O)N1CCCC1 | 24.9% (inactive) | 
62 | COc1ccc(CNC(=O)CSc2n[nH]c(N)n2)cc1OC | 2.91% (inactive) | 
